From PubChem BioAssay
KB-3-1 cytotox: kills parental KB-3-1 adenocarcinoma cells. KB-3-1 viability, CellTiter-Glo ATP luminescence, 72 h. Potency, µM (top dose mostly 46.1 µM), most hits filed as cytotoxic. 1.4% of 400,000 active. AID 1347075; note: nearly all actives have a fitted effect of over 60% in size
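Luminescent ATP read-out (CellTiter-Glo) measures survival of drug-naive KB-3-1 cells after 72 h compound exposure at 37 °C. Titration series was screened from lowest to highest concentration, with DMSO vehicle plates as background controls.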
MCF10A rerep: induces DNA re-replication in MCF 10a normal breast cells | AID 624296 | 2.9% of 350,000 active | MCF 10A DNA re-replication, Hoechst nuclear intensity, 48 h | Potency, µM (titrated, usually from 46.1 µM), most hits filed as activators; note: nearly all actives have a fitted effect of over 50% in size
PINK1 modulator: changes PINK1 expression; PINK1 immunofluorescence, high-content cytometry, 24 h; Potency, µM (top dose mostly 76.6 µM), most hits filed as activators; 0.2% of 410,000 active; AID 624263; active = well fitted activation curve with a large enough effect; inconclusive = small, poorly fitted or top-dose-only effect; cell line not stated here; note: nearly all actives have a fitted effect of over 65% in size
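Compound titrations (5 concentrations, 24 h) on a stable cell line; DMSO and CCCP controls. Endpoint: fixed-cell PINK1 immunofluorescence with mitochondrial, cell and nuclear markers, scanned by microplate cytometer.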
KB-V1 MDR tox: kills drug-selected multidrug resistant KB-V1 cells. KB-V1 MDR cells viability, CellTiter-Glo, 72 h. Potency, µM (titrated, usually from 46.1 µM), actives largely listed as cytotoxic. 3.4% of 400,000 active; note: nearly all actives have a fitted effect of over 60% in size
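Cytotoxicity toward P-gp-expressing KB-V1 cells was determined as loss of CellTiter-Glo luminescence after 72 h at 37 degrees C. Compounds were tested in quantitative HTS format across a concentration range, with curves fitted to normalized data.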
SW480 rereplic: inducers of DNA re-replication in SW480 colon cancer cells; Potency, µM (series often up to 46.1 µM), usual class: activators; SW480 DNA re-replication, Hoechst DNA content imaging, 48 h; AID 624297; 1.8% of 340,000 active; note: nearly all actives have a fitted effect of over 55% in size
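Image-based read-out: total Hoechst fluorescence of nuclei (405 nm excitation, 500-530 nm emission), with hits raising the fraction of high-intensity nuclei. SW480 colon cells incubated 48 hr with compounds at 37 C.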
Of the large screens only hits and unclear results are named; the others gave an inactive call; ! = not active in a repeat. An excerpt weighted towards active compounds, which were near 6.7% of everything screened. Unless noted, calls come from the whole dose curve; as a rule, active = well fitted curve in the direction sought with a large enough effect; inconclusive = small, poorly fitted or top-dose-only effect, or another doubt; inactive = no such curve, though single readings can be large; an effect the other way counts as inactive or inconclusive.

Nc1nc(=S)c2[nH]c(=S)[nH]c2[nH]1	KB-3-1 cytotox inconclusive, MCF10A rerep inconclusive, KB-V1 MDR tox inconclusive, SW480 rereplic inconclusive
COC(=O)[C@@]1(Cc2ccc(F)cc2)[C@H]2c3cc(C(=O)N4CCCC4)n(Cc4ccc(C)c(F)c4F)c3C[C@H]2CN1C(=O)c1ccccc1	KB-3-1 cytotox inconclusive, KB-V1 MDR tox 23.1µM (no result: MCF10A rerep, SW480 rereplic)
O=C(N/N=C/c1ccc(-c2ccc(Cl)c(C(=O)O)c2)o1)c1cc2c(ccc3ccccc32)o1	MCF10A rerep 20.6µM, SW480 rereplic inconclusive
Cc1ccc2onc(CC(=O)N3CCN(c4ccc(F)cc4)CC3)c2c1	KB-V1 MDR tox inconclusive (no result: MCF10A rerep, SW480 rereplic)
CCc1cc2c(NCc3ccco3)ncnc2s1	KB-3-1 cytotox 11.6µM, KB-V1 MDR tox 20.6µM
CN(C(=O)CC1C(=O)NCCN1Cc1ccc(F)c(F)c1)C1CCCCC1 (stereo not drawn)	none
O=C(CN1CCN(S(=O)(=O)c2ccc(Br)cc2)CC1)N/N=C/c1ccc(Br)s1	KB-V1 MDR tox 21µM
Cc1cccc2[nH]c3c(N4CCC5(CC4)OCCO5)ncnc3c12	MCF10A rerep inconclusive, KB-V1 MDR tox inconclusive, SW480 rereplic inconclusive
O=C(CCCc1nc(-c2ccc(Cl)cc2)no1)NC1CCCCC1	KB-3-1 cytotox inconclusive, KB-V1 MDR tox 12µM
COc1ccc(OC)c(NC(=O)COC(=O)c2c3c(nc4ccccc24)CCCC3)c1	KB-3-1 cytotox 25.9µM, MCF10A rerep inconclusive, KB-V1 MDR tox 25.9µM
CC(=O)O[C@H]1C(=O)[C@@]2(C)[C@H]([C@H](OC(=O)c3ccccc3)[C@]3(O)C[C@H](OC(=O)[C@H](O)[C@@H](NC(=O)c4ccccc4)c4ccccc4)C(C)=C1C3(C)C)[C@]1(OC(C)=O)CO[C@@H]1C[C@@H]2O	KB-3-1 cytotox 0.046µM!, MCF10A rerep inconclusive, KB-V1 MDR tox 13µM!, SW480 rereplic 2.6µM
O=C(Nc1nc2ccccc2[nH]1)c1ccccc1F	KB-3-1 cytotox inconclusive, MCF10A rerep inconclusive, KB-V1 MDR tox 7.31µM, SW480 rereplic inconclusive
CCCCNC(=O)c1ccc(-c2nc(CN3CCc4ccccc43)c(C)o2)cc1	KB-3-1 cytotox inconclusive, KB-V1 MDR tox 5.17µM (no result: MCF10A rerep, SW480 rereplic)
COc1ccc(NC(=O)c2cc(-c3cc(F)ccc3OCC3CCCO3)n[nH]2)cc1OC (stereo not drawn)	KB-3-1 cytotox inconclusive (no result: MCF10A rerep, SW480 rereplic)
CCCOc1ccc(Br)cc1/C=N/NC(=O)c1cc(OC)c(OC)c(OC)c1	none
Cc1ccc2c(c1)C(=O)CC(c1ccc3c(c1)OCCO3)O2 (stereo not drawn)	MCF10A rerep 16µM
O=C(CCN1C(=O)c2ccccc2Sc2ncccc21)Nc1ccc(F)cc1F	none (no result: KB-3-1 cytotox, MCF10A rerep, KB-V1 MDR tox, SW480 rereplic)
COc1ccc(F)cc1S(=O)(=O)NCCc1sc2nc(-c3ccc(F)cc3)nn2c1C	none (no result: KB-3-1 cytotox, MCF10A rerep, KB-V1 MDR tox, SW480 rereplic)
COc1ccccc1C(=O)N1CCN(C(=O)[C@H]2O[C@@H](n3ccc(=O)[nH]c3=O)[C@H](O)[C@@H]2O)CC1	KB-V1 MDR tox inconclusive (no result: MCF10A rerep, SW480 rereplic)
O=C1/C(=C/c2ccccc2[N+](=O)[O-])COc2ccccc21	MCF10A rerep inconclusive
COCCCn1c(=N)c(C(=O)NC2CCCC2)cc2c(=O)n3cccc(C)c3nc21	none (no result: MCF10A rerep, SW480 rereplic)
CCc1cccc(NC(=O)Cc2ccc(OC)c(OC)c2)c1	KB-3-1 cytotox inconclusive, KB-V1 MDR tox 16µM
COc1ccc(CN(C)Cc2nc(Cc3cccc(F)c3)no2)c2cccnc12	KB-3-1 cytotox inconclusive, MCF10A rerep inconclusive, KB-V1 MDR tox 1.8µM
CC(=O)c1c(C)oc2c1C(=O)c1ccccc1C2=O	KB-3-1 cytotox inconclusive, KB-V1 MDR tox 6.5µM, SW480 rereplic 7.3µM
CCOc1ccccc1NC(=O)CSc1ccc2nc(-c3ccccc3)cn2n1	none (no result: MCF10A rerep, SW480 rereplic)
Cc1cc(C)n(-c2ccc(C(=O)Nc3sccc3C(N)=O)cc2)n1	KB-3-1 cytotox inconclusive, MCF10A rerep inconclusive, KB-V1 MDR tox 29µM
CCS(=O)(=O)N1Cc2ccccc2CC1C(=O)N1CCN(c2ccccc2)CC1 (stereo not drawn)	KB-V1 MDR tox 10µM
CC(=O)c1ccc(Oc2nc(C)nc3c2oc2ccccc23)cc1	KB-3-1 cytotox 18.4µM (no result: MCF10A rerep, SW480 rereplic)
CNC(=S)N1N=C(c2ccc(C)cc2)CC1c1cc(OC)ccc1OC (stereo not drawn)	KB-3-1 cytotox 12µM, MCF10A rerep inconclusive, KB-V1 MDR tox inconclusive, SW480 rereplic inconclusive
Cc1ccc2nc(N(CCCN(C)C)C(=O)c3ccc4c(c3)CCCC4)sc2c1	KB-3-1 cytotox inconclusive, MCF10A rerep inconclusive, KB-V1 MDR tox 4.1µM, SW480 rereplic inconclusive
COC(=O)C1CCCCN1Cc1ccc2c(c1)CN(C(=O)c1csc(-c3cccs3)n1)CCO2 (stereo not drawn)	none (no result: KB-3-1 cytotox, MCF10A rerep, KB-V1 MDR tox, SW480 rereplic)
Cc1ccc2[nH]cc(C(c3ccccc3)c3cccs3)c2c1 (stereo not drawn)	none (no result: MCF10A rerep, SW480 rereplic)
O=C(CCN1C(=O)COc2ccccc21)NCc1ccco1	none (no result: PINK1 modulator)
CCOc1ccc2c(c1)-c1c(ssc1=S)C(C)(C)N2C(=O)c1ccco1	KB-3-1 cytotox inconclusive, MCF10A rerep 4.11µM, KB-V1 MDR tox inconclusive, SW480 rereplic 16.4µM
CCOc1ccc(C(=O)CCC(=O)N2CCN(c3ccc(O)cc3)CC2)cc1	SW480 rereplic inconclusive
CCOc1ccc(CCn2c(-c3ccco3)nc3ccccc3c2=O)cc1OCC	KB-3-1 cytotox inconclusive, MCF10A rerep inconclusive, KB-V1 MDR tox 7.3µM, SW480 rereplic inconclusive
COc1ccc(C(=O)C2CCN(CC(=O)Nc3cc(C)cc(C)c3)CC2)cc1	MCF10A rerep inconclusive, KB-V1 MDR tox inconclusive
CCCCn1c(CN(C)Cc2ccccc2)nc2c1c(=O)n(C)c(=O)n2C	KB-3-1 cytotox inconclusive, KB-V1 MDR tox 2.3µM
O=C1CCc2cc(S(=O)(=O)Nc3ccc(Cl)c(Cl)c3)ccc2N1	none (no result: MCF10A rerep, PINK1 modulator, SW480 rereplic)
C/C(=N\NC(=S)NCc1ccccc1)c1ccccc1	none
O=C(NN=C1CCCCCC1)c1ccc(Cl)s1	none
Cc1ccc(S(=O)(=O)NCc2ccc(C(=O)N3CCc4ccccc4C3)cc2)cc1	KB-V1 MDR tox 4.61µM
COc1cccc(-c2cccc3c2NC(=O)C3(C)Cc2ccccc2F)c1 (stereo not drawn)	none (no result: MCF10A rerep, SW480 rereplic)
O=C(CC1(c2cccc(F)c2)CC(=O)N(Cc2cccnc2)C1=O)N1CCCCCCC1 (stereo not drawn)	none (no result: KB-3-1 cytotox, MCF10A rerep, KB-V1 MDR tox, SW480 rereplic)
COc1ccc(CNC(=O)c2sc(=O)n(Cc3cc(Cl)ccc3OC)c2C)cc1	KB-V1 MDR tox inconclusive (no result: MCF10A rerep, SW480 rereplic)
Cc1cccc(NC(=O)CN2CCN(C(=O)c3cccc(-n4cnnn4)c3)CC2)c1C	none
CCn1nnc(NC(=O)c2ccc([N+](=O)[O-])o2)n1	KB-3-1 cytotox inconclusive, MCF10A rerep 15µM, SW480 rereplic inconclusive
CCOc1cc(/C=C2\CCn3c2nc2cc(Cl)ccc2c3=O)ccc1O	MCF10A rerep 13µM, SW480 rereplic 10.3µM
COC(=O)[C@@]1(Cc2ccc(F)cc2)[C@H]2c3cc(C(=O)N4CCCC4)n(CCCNc4ncc(C(F)(F)F)cc4Cl)c3C[C@H]2CN1C(=O)c1ccccc1	MCF10A rerep 5.8µM, SW480 rereplic inconclusive
COc1ccc(Nc2nc(-c3c[nH]c4ccccc34)cs2)cc1	KB-3-1 cytotox inconclusive, MCF10A rerep 16µM, SW480 rereplic inconclusive
CC(C)CC1NC(=O)c2cccnc2-n2c1nc1ccccc1c2=O (stereo not drawn)	none (no result: MCF10A rerep, SW480 rereplic)
CCn1c(SCC(=O)Nc2nc(-c3ccccc3)cs2)nnc1-c1ccccc1	KB-V1 MDR tox 18µM
